Out of some 320,000 compounds screened, about 2,100 (0.66%) were called active. Another 53% or so got no clear call; they are omitted. The call rests on the fitted dose curve; in most records, active means well fitted inhibition curve with a large enough effect in the signal ratio, with a control signal flat (not every such curve was filed as active); inconclusive means small, poorly fitted or top-dose-only effect, or effect the other way, or a change in a side signal; inactive means flat fitted curve, though single readings scatter; the % refers to the signal ratio. The full list was thinned out, with actives kept by preference.
Potency means the concentration at half of the fitted maximal effect.

The assay can be described thus: qHTS Assay for Lipid Storage Modulators in Drosophila S3 Cells.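 On cell number change: cells counted by Cell Tracker Red CMTPX staining in the red channel.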 On lipid storage change, negative = inhibition: on the % scale 0 is the no-effect control and ±100 the full control effect. The following applies: BODIPY lipid droplet fluorescence, 18-24 h, cells fed with added oleic acid; cell number change: measured here: cell count max response; series mostly up to 46.1 µM; lipid storage change, negative = inhibition: at the top concentration. The procedure, abridged:
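Drosophila S3 cells loaded with oleic acid (400 uM, as added) and compounds at several concentrations; lipid droplets imaged by 488-nm laser-scanning cytometry, 500–530 nm intensity and object ratio to cell channel. Percent activity normalized to 20 uM Triacsin C.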
On the technique in general: Quantitative high-throughput screening tests each substance at several concentrations.
Take `O=CN1CCN(C(=O)C(=O)c2cn(CC(=O)N3CCCCC3)c3ccccc23)CC1`: the “lipid storage change, negative = inhibition” value was 5.33% (inactive) and the cell number change was 4.31%.
As for `O=C(c1ccc(NC(=O)C2(c3ccccc3)CCOCC2)cc1)N1CCOCC1`, the Potency is 23.1 µM (active) and the cell number change was -1.58%.
Consider `CC(C)(C)c1ccc(C(=O)NCc2ccccc2)cc1`, for which the “lipid storage change, negative = inhibition” value is -22.5% (inactive) and the cell number change was -10.5%.
For `O=C(NC1CCCCC1)C(c1ccncc1)N(C(=O)Cc1cccs1)c1ccccc1` (stereo unspecified), the “lipid storage change, negative = inhibition” value was 12.7% (inactive) and the cell number change turned out to be 12.4%.
The corresponding values for `O=C(Nc1cccc(C(F)(F)F)c1)c1cc(-c2ccco2)on1` are 26.8% (inactive) and 7.92%.
As for `NC(=O)C1CCN(CC(O)CSc2ccccc2)CC1` (stereo unspecified), the “lipid storage change, negative = inhibition” value is 22.1% (inactive).
On to `COC(=O)c1cn(NC(=O)/C=C/c2ccc(OC)c(OC)c2)c(=O)c2ccccc12`, for which the “lipid storage change, negative = inhibition” value is -1.77% (inactive) and the cell number change was -14.9%.
As to `Cc1ccc(C2CC(C(F)F)n3ncc(C(=O)Nc4c(C)nn(Cc5c(F)cccc5Cl)c4C)c3N2)cc1` (stereo unspecified), the “lipid storage change, negative = inhibition” value is 0.101% (inactive) and the cell number change was 11%.
On to `CCOc1ccc(CNc2ccc(N3CCN(Cc4ccccc4)CC3)cc2)cc1`, for which the Potency was 2.31 µM (active).
As to `CC(C)Sc1nc2c(c(=O)[nH]c(=O)n2C)n1Cc1ccccc1`, the “lipid storage change, negative = inhibition” value was -2.37% (inactive).
Turning to `CC(C)NC(=O)c1ccc(OC2CSC2)cc1`, the “lipid storage change, negative = inhibition” value was -7.18% (inactive) and the cell number change came to 2.39%.
On the same counts, the results for `CCOc1ccc(S(=O)(=O)N2CCC(C(=O)N3CCN(Cc4ccccc4)CC3)CC2)cc1` are -20.9% (inactive) and -0.232%.
`COc1ccc(NC(=O)C2C3C=CC4(O3)C2C(=O)N(CCN2CCCCC2C)C4C(=O)NC2CCCC(C)C2C)cc1` (stereo unspecified): the compound was classed as inactive and the cell number change is -11.9%.
As for `CCn1c(SCC(=O)Nc2nccs2)nnc1-c1cc2cccc(OC)c2o1`, the Potency is 1.84 µM (active) and the cell number change came to -5.05%.
Turning to `C=CCOc1cccc(C(=O)N2CCCC(CNS(=O)(=O)c3cccs3)C2)c1` (stereo unspecified), the “lipid storage change, negative = inhibition” value is 10.9% (inactive) and the cell number change was 11.7%.
Regarding `Cc1ccc(OCCOC(=O)c2cc(S(=O)(=O)N3CCCCC3)ccc2N2CCOCC2)cc1`, the Potency was 5.17 µM (active) and the cell number change was -27%.
In the case of `CCOC(=O)C(N)CSC1CC(=O)N(c2ccc(C(=O)OC)cc2)C1=O` (stereo unspecified), the “lipid storage change, negative = inhibition” value was 25.9% (inactive) and the cell number change is 8.08%.
The corresponding values for `COC(=O)CCCCCN1C(=O)NC(c2ccccc2)C(C(=O)OCc2ccccc2)=C1C` (stereo unspecified) are 13.9% (inactive) and 10%.
For `COc1ccc(OC(=O)/C=C/c2ccc([N+](=O)[O-])cc2)cc1`, the “lipid storage change, negative = inhibition” value was -3.13% (inactive) and the cell number change was 3.89%.
Take `Cc1ccc(C)c(Cn2c3ccccc3c3cnn(CC(=O)NCc4ccccn4)c(=O)c32)c1`: the compound was classed as inactive and the cell number change was 21.8%.
`Cc1nn(-c2ccccc2)c(Cl)c1/C=C1/C(=N)N2N=C(C(C)C)SC2=NC1=O`: the “lipid storage change, negative = inhibition” value is -3.97% (inactive) and the cell number change was 10.8%.
The corresponding values for `CCOC(=O)C1=C(COC(=O)CCC(=O)c2ccc(C)cc2)NC(=O)NC1C` (stereo unspecified) are 16.2% (inactive) and 25.4%.
Consider `COC(=O)c1sc(=S)n(-c2ccccc2)c1N`, for which the Potency is 11.6 µM (active).
With `Cc1noc(C)c1C(=O)OCC(=O)Nc1cccc(S(=O)(=O)N(C)C)c1`, the “lipid storage change, negative = inhibition” value is 3.18% (inactive) and the cell number change is -1.55%.
The corresponding values for `Cc1ccc(S(=O)(=O)N2CCC(C(=O)NNS(=O)(=O)c3ccc(Cl)cc3)CC2)cc1` are -27.5% (inactive) and 4.8%.
Turning to `O=C1c2cccc3cccc(c23)C(=O)N1Nc1ccccc1`, the “lipid storage change, negative = inhibition” value is -24.6% (inactive) and the cell number change was found to be 13.9%.
In the case of `CC1CCN(C2(O)C(=O)Nc3ccc([N+](=O)[O-])cc32)CC1` (stereo unspecified), the call was inactive and the cell number change is -1.63%.
Regarding `COc1ccc2[nH]c(=O)c(CNc3ccc(C)cc3C)cc2c1`, the “lipid storage change, negative = inhibition” value is 7.28% (inactive) and the cell number change was determined as -6.94%.
With `CC(=O)c1ccc(Oc2cc(C(F)(F)F)cnc2C(N)=O)cc1`, the “lipid storage change, negative = inhibition” value was 6.16% (inactive) and the cell number change was 26.2%.
On the same counts, the results for `CC(C)N(C(=O)Cn1c(-c2ccccc2Cl)nc2ccccc21)c1ccccc1` are -6.38% (inactive) and -7.06%.
As to `O=S(=O)(Nc1cccc(Cl)c1)c1ccc(-n2cccn2)cc1`, the call was inactive.
For `Cc1cccc(NS(=O)(=O)c2cn(C)c(=O)n(C)c2=O)c1C`, the “lipid storage change, negative = inhibition” value is -26.7% (inactive) and the cell number change came to 14.4%.
`COCCn1c(=S)[nH]c2cc(C(=O)NCCc3ccccc3)ccc2c1=O`: the Potency is 2.31 µM (active) and the cell number change was -6.13%.
Consider `O=C(NNC(=O)c1ccccc1O)c1ccc(NS(=O)(=O)c2ccc(F)c(F)c2)cc1`, for which the “lipid storage change, negative = inhibition” value was 8.77% (inactive) and the cell number change is 6.77%.
Turning to `O=C(Cc1ccc(Cl)cc1)NNS(=O)(=O)c1ccc([N+](=O)[O-])cc1`, the “lipid storage change, negative = inhibition” value is -7.64% (inactive) and the cell number change was 7.62%.
Turning to `CC(C)c1nnc(NC(=O)c2nc(S(=O)(=O)Cc3ccccc3F)ncc2Cl)s1`, the Potency was 1.64 µM (active) and the cell number change was found to be -17.7%.
With `O=C(NCc1ccc(F)cc1)C1CCCN1C(=O)Nc1ccc(F)cc1` (stereo unspecified), the “lipid storage change, negative = inhibition” value was 10.1% (inactive) and the cell number change is 12.2%.
Consider `O=C(Cc1cccc(F)c1)N1CCCC(CO)(Cc2ccc(F)cc2F)C1` (stereo unspecified), for which the compound was classed as inactive and the cell number change was 17.6%.
For the compound `O=C(NCc1ccncc1)NC1CCCCC1`, the “lipid storage change, negative = inhibition” value is 15.1% (inactive) and the cell number change was 5.51%.
The corresponding values for `CCOC(=O)N1CCN(C(=O)C(C)N(c2ccccc2)S(C)(=O)=O)CC1` (stereo unspecified) are 14.9% (inactive) and 2.57%.
The corresponding values for `CSc1nnc2c(n1)[nH]c1c(C)cccc12` are 15.9% (inactive) and -19.5%.
In the case of `Cc1ccc(C(c2sc3ncnn3c2O)N2CC(C)CC(C)C2)cc1` (stereo unspecified), the “lipid storage change, negative = inhibition” value is -14% (inactive) and the cell number change amounted to -0.62%.
On the same counts, the results for `Cc1nc(C)c(-c2csc(Nc3cccc(O)c3)n2)s1` are 8.45% (inactive) and -15.3%.
`COc1ccc(CCNC(=O)CCCN2C(=O)c3ccccc3C2=O)cc1OC`: the “lipid storage change, negative = inhibition” value was 4.9% (inactive) and the cell number change was 10.1%.
With `Cn1c(COc2ccc(Cl)cc2)nnc1SCC(=O)NC1CCCC1`, the Potency was 14.6 µM (active) and the cell number change was found to be 17.9%.
For `CCOC(=O)C1CCCN(C(=O)Cc2ccc(C)cc2)C1` (stereo unspecified), the “lipid storage change, negative = inhibition” value was -0.343% (inactive) and the cell number change stood at 14.8%.
`COC(=O)/C=C1/SC(=Nc2ccc(Cl)c(Cl)c2)NC1=O`: the “lipid storage change, negative = inhibition” value is 19.2% (inactive) and the cell number change was 7.13%.
Regarding `C/C(=N\NC(=O)CCC(=O)Nc1ccc(C)c(C)c1)C1CC1`, the Potency is 6.51 µM (active) and the cell number change is 18.1%.

Source of the values: PubChem BioAssay AID2685 (National Center for Advancing Translational Sciences (NCATS), 2010).
